Test systems include HCT-15 colon; HT29 colon; SNB-75 CNS; SNB-19 CNS; U251 CNS; PC-3 prostate; SK-MEL-5 melanoma; UACC-62 melanoma; LOX IMVI melanoma; SK-MEL-28 melanoma; SK-MEL-2 melanoma; EKVX NSCLC; SN12C renal; UO-31 renal; TK-10 renal; ACHN renal; CAKI-1 renal; A498 renal; CCRF-CEM leukemia; MOLT-4 leukemia.
What all share (experiment): NCI-60 one-dose screen, 48 h (100 = growth as untreated, 0 = no growth, -100 = all killed)
What all share (conditions): 10 µM unless noted

“And” between values parts separate entries of the source, which are not always exact repeats. Identical values can stand only once. The panel holds about 83,000 compounds, 20% with a hit somewhere; the sample as a whole holds those more often.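 Testing used 96-well plates and a 48-hour single-concentration exposure. Example: -40 means 40% of the starting cells died.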 The source made the active and inactive calls. How the source made its calls: active means growth percent below 10; inactive means the rest.

The record followed here is PubChem BioAssay (NCI).

As for `O=C1CCc2c(sc3[nH]c(=S)n(Cc4ccc(Cl)cc4)c(=O)c23)C1`, the growth is -13.5% (active) in the experiment with HCT-15 colon; 14.5% (inactive) in the experiment with HT29 colon; 3.19% (active) in the experiment on SNB-75 CNS; 19.8% (inactive) with SNB-19 CNS; 5.03% (active) with U251 CNS; 3.57% (active) in the experiment with PC-3 prostate. The growth was -81.1% (active) in the experiment with SK-MEL-5 melanoma; 0.777% (active) in the experiment with UACC-62 melanoma; 2.41% (active) in the experiment with LOX IMVI melanoma; 19.6% (inactive) in the experiment with SK-MEL-28 melanoma; -20.9% (active) in the experiment on SK-MEL-2 melanoma; -2.48% (active) with EKVX NSCLC. The growth with SN12C renal is 5.94% (active); in the experiment on UO-31 renal, -6.54% (active); in the experiment on TK-10 renal it was 15.3% (inactive); in the experiment with ACHN renal it was 6.08% (active); in the experiment with CAKI-1 renal, 3.79% (active); in the experiment with A498 renal it was -2.71% (active). Moreover, the growth in the experiment with CCRF-CEM leukemia was -9.46% (active); in the experiment on MOLT-4 leukemia, 18% (inactive).

For the compound `CON1CCC[C@]2(C)[C@H]3CC[C@@H]4[C@H]5[C@@H](O)C(C)(C)CC[C@]5(CO)CC[C@@]4(C)[C@]3(C)CC[C@H]2C1(C)C`, the growth in the experiment on HCT-15 colon is 106% (inactive); in the experiment with HT29 colon, 91.2% (inactive); in the experiment on SNB-75 CNS it was 98.7% (inactive); in the experiment on SNB-19 CNS it was 100% (inactive); with U251 CNS, 90% (inactive); with PC-3 prostate it was 59.6% (inactive). In addition, the growth with SK-MEL-5 melanoma is 102% (inactive); in the experiment with UACC-62 melanoma it was 96% (inactive); in the experiment on LOX IMVI melanoma, 87.7% (inactive); in the experiment on SK-MEL-28 melanoma, 107% (inactive); with SK-MEL-2 melanoma it was 103% (inactive); with EKVX NSCLC it was 98.1% (inactive). The growth was 93.1% (inactive) in the experiment with SN12C renal; 95.2% (inactive) in the experiment on UO-31 renal; 105% (inactive) in the experiment with TK-10 renal; 107% (inactive) in the experiment with ACHN renal; 97.4% (inactive) in the experiment on CAKI-1 renal; 114% (inactive) in the experiment on A498 renal. In addition, the growth with CCRF-CEM leukemia is 94.5% (inactive); in the experiment on MOLT-4 leukemia, 83.7% (inactive).

Take `COc1cc(NC2CCCCC2O)c2nc(-c3ccc(Cl)cc3)ccc2c1` (stereo not given): the growth in the experiment with HCT-15 colon is 49.6% (inactive) and 62.8% (inactive); with HT29 colon, 54.2% (inactive) and 67.9% (inactive); in the experiment on SNB-75 CNS, 82% (inactive) and 103% (inactive); in the experiment with SNB-19 CNS, 83.4% (inactive) and 93.6% (inactive); in the experiment on U251 CNS it was 56.8% (inactive) and 68.8% (inactive); with PC-3 prostate, 70.1% (inactive). Also, the growth in the experiment on SK-MEL-5 melanoma was 96.6% (inactive) and 98.1% (inactive); with UACC-62 melanoma, 83.7% (inactive) and 94.7% (inactive); in the experiment on LOX IMVI melanoma it was 41.4% (inactive) and 77% (inactive); with SK-MEL-28 melanoma it was 94.2% (inactive) and 96.7% (inactive); with SK-MEL-2 melanoma, 91.5% (inactive) and 80.4% (inactive); with EKVX NSCLC, 78.3% (inactive) and 94.4% (inactive). The growth with SN12C renal was 80.1% (inactive) and 103% (inactive); in the experiment with UO-31 renal, 71.1% (inactive) and 86.8% (inactive); in the experiment with TK-10 renal it was 82.2% (inactive) and 125% (inactive); in the experiment on ACHN renal it was 84.4% (inactive) and 87.5% (inactive); with CAKI-1 renal, 46.9% (inactive) and 61.3% (inactive); in the experiment on A498 renal it was 101% (inactive). Also, the growth with CCRF-CEM leukemia is 53.7% (inactive) and 40.2% (inactive); in the experiment with MOLT-4 leukemia, 33.4% (inactive).

With `CC[C@H](C)[C@H](NC(=O)[C@H](CCCCN)NC(=O)[C@H](CCCCN)NC(=O)[C@@H](NC(=O)[C@@H](NC(=O)[C@@H](N)Cc1cnc[nH]1)[C@@H](C)CC)[C@@H](C)CC)C(=O)N[C@@H](CCCNC(=N)N)C(=O)N[C@H](C(=O)N[C@@H](Cc1c[nH]c2ccccc12)C(=O)N[C@@H](Cc1ccc(O)cc1)C(=O)N[C@@H](CCCNC(=N)N)C(=O)N[C@@H](CCCCN)C(=O)N[C@@H](C)C(=O)N[C@@H](Cc1c[nH]c2ccccc12)C(=O)N[C@@H](Cc1cnc[nH]1)C(=O)N[C@H](C(=O)N[C@@H](CC(C)C)C(=O)NCC(=O)N[C@@H](CCCCN)C(=O)N[C@H](C(N)=O)C(C)C)C(C)C)[C@@H](C)O`, the growth was 21.4% (inactive) with HCT-15 colon; 60.4% (inactive) with HT29 colon; 72.7% (inactive) in the experiment with SNB-75 CNS; 58.6% (inactive) in the experiment with SNB-19 CNS; 20.2% (inactive) in the experiment on U251 CNS; 67.1% (inactive) with PC-3 prostate. For the same compound, the growth in the experiment on SK-MEL-5 melanoma was 13.2% (inactive); with UACC-62 melanoma, -56.3% (active); in the experiment on LOX IMVI melanoma, 70.5% (inactive); with SK-MEL-28 melanoma it was 18.9% (inactive); with SK-MEL-2 melanoma it was 12.7% (inactive); with EKVX NSCLC, -26.4% (active). In addition, the growth in the experiment with SN12C renal is 12.1% (inactive); with UO-31 renal it was 81.9% (inactive); in the experiment with TK-10 renal, -16.8% (active); in the experiment on ACHN renal, 70.8% (inactive); in the experiment with CAKI-1 renal, 17.5% (inactive); in the experiment on A498 renal, 66.2% (inactive). Besides, the figures for the growth in the experiment with CCRF-CEM leukemia and in the experiment with MOLT-4 leukemia were 76.2% (inactive) and 56.7% (inactive), respectively.

Regarding `COc1cccc(NC(=O)c2sc3nc(C)c(C(O)c4ccccc4)cc3c2N)c1` (stereo not given), the growth is 14.6% (inactive) with HCT-15 colon; 13.3% (inactive) in the experiment on HT29 colon; 54.2% (inactive) in the experiment with SNB-75 CNS; 27.6% (inactive) in the experiment with SNB-19 CNS; 8.92% (active) in the experiment with U251 CNS; 23.5% (inactive) in the experiment with PC-3 prostate. Further, the growth with SK-MEL-5 melanoma was -17.2% (active); in the experiment with UACC-62 melanoma it was 32% (inactive); in the experiment with LOX IMVI melanoma it was 36.1% (inactive); with SK-MEL-28 melanoma, 64.9% (inactive); in the experiment on SK-MEL-2 melanoma, 37.8% (inactive); in the experiment with EKVX NSCLC, 47.7% (inactive). Also, the growth was 18.5% (inactive) in the experiment with SN12C renal; 48% (inactive) with UO-31 renal; 50.8% (inactive) in the experiment with TK-10 renal; 30.9% (inactive) in the experiment on ACHN renal; 35.1% (inactive) in the experiment with CAKI-1 renal; -0.498% (active) in the experiment with A498 renal. In addition, the figures for the growth with CCRF-CEM leukemia and in the experiment on MOLT-4 leukemia were 14.3% (inactive) and 11.8% (inactive), respectively.

For `COc1ccc(/C=C2/C(=O)N=C3N2NC(c2ccccc2)=CN3c2ccccc2)cc1`, the growth is 109% (inactive) with HCT-15 colon; 109% (inactive) in the experiment with HT29 colon; 98.1% (inactive) in the experiment on SNB-75 CNS; 97.7% (inactive) in the experiment on SNB-19 CNS; 99.4% (inactive) in the experiment on U251 CNS; 96.1% (inactive) with PC-3 prostate. Besides, the growth in the experiment on SK-MEL-5 melanoma was 97.4% (inactive); with UACC-62 melanoma, 94.2% (inactive); in the experiment with LOX IMVI melanoma it was 87.8% (inactive); in the experiment with SK-MEL-28 melanoma it was 108% (inactive); with SK-MEL-2 melanoma, 106% (inactive); with EKVX NSCLC, 103% (inactive). In addition, the growth was 96% (inactive) in the experiment with SN12C renal; 77.4% (inactive) with UO-31 renal; 124% (inactive) in the experiment on TK-10 renal; 96.2% (inactive) in the experiment on ACHN renal; 88.4% (inactive) in the experiment with CAKI-1 renal; 107% (inactive) in the experiment on A498 renal. Also, the figures for the growth with CCRF-CEM leukemia and with MOLT-4 leukemia were 101% (inactive) and 106% (inactive), respectively.

As to `O=C(Nc1cc(C(F)(F)F)cc(C(F)(F)F)c1)c1cc(Cl)ccc1O`, the growth is -39.7% (active) and -24.9% (active) in the experiment with HCT-15 colon; 0.709% (active) and 1.2% (active) with HT29 colon; -64.9% (active) and -39.3% (active) with SNB-75 CNS; 5.13% (active) and 12.9% (inactive) in the experiment on SNB-19 CNS; -5.01% (active) and -11.5% (active) with U251 CNS; 5.05% (active) and -0.956% (active) in the experiment with PC-3 prostate. In addition, the growth in the experiment on SK-MEL-5 melanoma was -70.3% (active); with UACC-62 melanoma, -56% (active) and -42.8% (active); in the experiment with LOX IMVI melanoma, -62.1% (active) and -58.6% (active); in the experiment on SK-MEL-28 melanoma it was -33.4% (active) and -22.4% (active); in the experiment with SK-MEL-2 melanoma, -40.3% (active); in the experiment with EKVX NSCLC, 1.8% (active) and 3.4% (active). Further, the growth is -4.82% (active) and -10.6% (active) in the experiment on SN12C renal; -64.4% (active) and -19.6% (active) in the experiment with UO-31 renal; -8.88% (active) and 5.69% (active) in the experiment with TK-10 renal; -14% (active) and 2.27% (active) in the experiment on ACHN renal; -20.5% (active) and -23.8% (active) in the experiment with CAKI-1 renal; -44.7% (active) and -69.3% (active) in the experiment with A498 renal. Further, the growth with CCRF-CEM leukemia is -12.3% (active) and -10.4% (active); in the experiment on MOLT-4 leukemia, -38.9% (active) and -44.7% (active).
